Screen size: about 310,000 compounds; about 1,400 (0.45%) were called active.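 How the source made its calls: active means B-score, a plate-corrected calcium signal, over three deviations above library mean, with baseline fluorescence within five deviations of library mean; inactive means the rest.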 The full list was thinned out, with actives kept by preference.

The target of the test is Regulator of G-protein signaling 4 (Homo sapiens) (UniProt P49798). Briefly: RGS4 inhibitors, primary screen, cell-based, HEK293 M3R inducible RGS4, calcium flux (AID 463165).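 Further: RGS4 expression induced by doxycycline in cells with stable M3 receptor.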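 On B-score: B-score is computed from the integrated fluorescence ratio over baseline after carbachol; higher B-score means a larger calcium signal and so more RGS4 inhibition.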 The conditions noted are these: Fluo-4 calcium flux, at 10 µM, triggered by carbachol at its EC20; stronger effect = higher value.
Regulator of G-protein signaling 4 (Homo sapiens), sequence (P49798 whole entry, looked up): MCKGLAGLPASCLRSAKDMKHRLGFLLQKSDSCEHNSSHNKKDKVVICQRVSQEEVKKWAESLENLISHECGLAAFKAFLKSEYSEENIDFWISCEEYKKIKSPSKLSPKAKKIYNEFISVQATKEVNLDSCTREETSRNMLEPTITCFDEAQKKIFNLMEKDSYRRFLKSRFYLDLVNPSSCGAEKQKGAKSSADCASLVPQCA
In the case of `NC(=O)C1CCN(CC(O)CSc2ccc(F)cc2)CC1` (centres undefined), the B-score entry is “inactive”.
Next, `NC(=O)C1CCCN(CC(=O)N2CCN(c3ccccc3)CC2)C1` (centres undefined): “inactive”.
The same measure for `Cc1ccc(/C=N/NC(=O)CSc2ccccn2)o1`: “inactive”.
Next, `O=c1c(-c2cccc(Cl)c2)c[nH]n1-c1ccccc1`: “inactive”; `CCOC(=O)C1=NN(c2ccc(Cl)cc2)/C(=C/C2=NCCc3cc(OC)c(OC)cc32)S1`: 4.81 (active); `CCC(c1nnnn1Cc1ccccc1)N(Cc1cc2cc(OC)ccc2[nH]c1=O)CC1CCCO1` (centres undefined): “inactive”.
For the molecule `Cc1ccc(N(C(=O)c2ccc(CN3CCOCC3)o2)C(C(=O)NCCC(C)C)c2cccs2)c(C)c1` (centres undefined), the B-score result is “inactive”.
For the molecule `CCOc1ccc(/C=N/NC(=O)CSc2ccccn2)cc1O`, the B-score was 4.74 (active).
In the case of `Cc1ccc(NC(=O)N2CCC(c3nc4c(nnn4Cc4c(F)cccc4Cl)c(=O)[nH]3)CC2)cc1`, the B-score entry was “inactive”.
Regarding `CC(C)c1ccc(/C=C2\NC(=O)NC2=O)cc1`, the B-score result is “inactive”.
For `O=C1CCNCCN1[C@H](CO)Cc1ccccc1`, the B-score result is “inactive”.
With `O=C(CN1CCC(O)(c2ccccc2)CC1)Nc1ccc2c(c1)OCCO2`, the B-score result is “inactive”.
In the case of `CONc1nc2nonc2nc1NOC`, the B-score result was “inactive”.
Next, `O=C(Nc1ccccc1)OCc1cn(-c2ccc(Cl)cc2)nn1`: “inactive”; `CN(C(=O)c1cccc([N+](=O)[O-])c1)c1ccccc1C(=O)NCc1ccccc1`: “inactive”; `CN(C)c1ccc(/C=C/C(=O)c2ccc(O)cc2)cc1[N+](=O)[O-]`: “inactive”.
Consider `C=CC(COCc1ccccc1)N(Cc1ccccc1)S(=O)(=O)c1ccccc1Br` (centres undefined), for which the B-score result is “inactive”.
`COc1ccccc1C1C(C#N)=C(N)Oc2c1c(-c1ccccc1)nn2-c1ccccc1` (centres undefined): the B-score was 8.32 (active).
The same measure for `O=C(c1cccnc1)N(c1cc2sc(=O)oc2c2ccccc12)S(=O)(=O)c1ccccc1`: “inactive”.
Consider `Cc1nc(-c2ccc(Cl)cc2)sc1C(=O)CBr`, for which the B-score result is “inactive”.
Next, `Nc1c(-c2ccc(F)cc2)cnn1C1CCS(=O)(=O)C1` (centres undefined): “inactive”; `Cc1nc(Nc2ccc(S(=O)(=O)N3CCCC3)cc2)c2nnn(Cc3ccccc3)c2n1`: “inactive”.
For `CC(CO)NCC12CC3CC(CC(C3)C1)C2` (centres undefined), the B-score result is “inactive”.
With `Cc1cc(C)c2nc(-c3ccco3)cc(C(=O)O)c2c1`, the B-score entry is “inactive”.
The same measure for `C=CCSc1nc2c(c(=O)[nH]1)C(C(C)C)C(C#N)=C(N)O2` (centres undefined): 7.64 (active).
For `COc1cc2c(cc1OC)C(Nc1ccc(S(N)(=O)=O)cc1)=NC(C)(C)C2`, the B-score entry was “inactive”.
Next, `Cc1ccc(CN2CCN(Cc3cccc(C)n3)CC2CCO)cc1` (centres undefined): “inactive”; `Cc1cc(NC(=O)CSc2nc(C(C)C)nc3sc4c(c23)CCC(C)C4)no1` (centres undefined): “inactive”; `O=C1NCC(=O)N(Cc2ccccc2)/C1=C/c1ccccc1`: “inactive”.
Next, `Cc1csc(NC(=O)C2=COCCO2)n1`: “inactive”.
The same measure for `Cc1ccc(-c2csc(NC(=O)C3=COCCO3)n2)cc1C`: 9.56 (active).
On to `COc1ccc(CC(=O)NC2CCSc3ccccc32)cc1OC` (centres undefined), for which the B-score entry is “inactive”.
Next, `Cc1ccc2c(c1)N(CC(=O)NCCc1ccc(Cl)cc1)C(=O)c1cccnc1O2`: “inactive”; `Cc1cc2c(c(=O)n1C)C(C(C)C)C(C#N)=C(N)O2` (centres undefined): “inactive”; `O=[N+]([O-])/C=C/c1ccc2c(ccn2Cc2ccccc2)c1`: 44.8 (active).
Take `COc1ccc(C)cc1NC(=O)CSc1nnc2ccc(-c3ccccn3)nn12`: the B-score entry was “inactive”.
`Cn1c(SCC(=O)N2CCCC2)nnc1-c1cccs1`: the B-score entry was “inactive”.
Next, `CC(=O)NCCC(=O)Nc1nc(-c2ccc3c(c2)OCCO3)cs1`: “inactive”; `COc1ccc(C(=O)CSc2nc(C)cc(C)n2)cc1[N+](=O)[O-]`: “inactive”.
The same measure for `O=C(/C=C/Sc1ncn[nH]1)c1ccc(Cl)cc1`: 12 (active); for `OCCCC1CCCCN1Cc1nc(Cc2ccccc2Cl)no1` (centres undefined): “inactive”.
The same measure for `O=C(Nc1cccnc1)c1ccc(Cl)c([N+](=O)[O-])c1`: “inactive”.
For the molecule `COC(=O)N/N=C/c1cn(CCCOc2ccc(C)cc2)c2ccccc12`, the B-score entry was “inactive”.
Next, `COc1ccc(S(=O)(=O)Nc2ccc(O)c(Sc3nc4ccccc4s3)c2)cc1`: 5.99 (active); `COc1ccccc1CN(C)C(=O)C1(c2ccc(Cl)cc2)CC1`: “inactive”.
On to `CNc1nc(-c2ccccc2)cc(-c2ccccc2)n1`, for which the B-score entry was “inactive”.
`CN(c1ccccc1)S(=O)(=O)c1cc(C(=O)Nc2nc3ccccc3[nH]2)ccc1Cl`: the B-score entry is “inactive”.
In the case of `Cc1ccc(-n2c(SCC(=O)N3CCC(C(=O)O)CC3)nc3ccccc3c2=O)cc1C`, the B-score entry was “inactive”.
The same measure for `O=C(CSCc1ccccc1)Nc1ccccc1`: “inactive”; for `O=C1/C(=C\c2cccnc2)CN(Cc2ccccc2)C/C1=C\c1cccnc1`: 20.8 (active).
Next, `Cc1ccc(N/C=C/C(=O)c2ccccc2)cc1C`: “inactive”.
The same measure for `CCOc1ccc(CNC(=O)CCC(=O)N2CCSc3ccccc32)cc1`: “inactive”; for `CCc1ccc(C2C(C#N)=C(N)N(N(C)C)C3=C2C(=O)CCC3)s1` (centres undefined): “inactive”; for `O=C(Nc1ccc(F)cc1)N1CCCC(c2nc3c(nnn3Cc3ccccc3Cl)c(=O)[nH]2)C1` (centres undefined): “inactive”.
With `COc1cc(NC(=O)CSC(=S)N2CCCC2)c(OC)cc1Cl`, the B-score result was “inactive”.
The same measure for `COCCNC(=O)CSc1nc2c(n1-c1ccccc1)CCCC2`: “inactive”; for `O=C1C(=O)N(c2ccccc2)c2ccccc21`: “inactive”.
As for `CCCCN1C(=S)NC[C@@H]1C(C)CC` (some centres undefined), the B-score result is “inactive”.
Next, `C=CCOc1ccc(/C=C2/C(=O)ON=C2C)cc1OCC`: 9.13 (active).
With `COc1ccc(/C=C/C(=O)c2ccc(OC)cc2O)cc1`, the B-score was 6.02 (active).
As for `CNCC(O)c1ccc(O)c(O)c1` (centres undefined), the B-score was 6 (active).
`O=C(CN1CCCCCC1)Nc1ccc(Cl)cc1F`: the B-score result is “inactive”.
In the case of `COc1ccccc1N1CCN(S(=O)(=O)CCNC(=O)c2ccc(OC(C)C)cc2)CC1`, the B-score entry is “inactive”.
Take `CC(=O)Nc1ccc(-c2csc(NC=C3C(=O)OC(C)(C)OC3=O)n2)cc1`: the B-score result was “inactive”.
The same measure for `COC(=O)c1sccc1NN1C(=O)c2ccccc2C1=O`: “inactive”; for `CC(C)Cc1nc(Nc2ccc(S(=O)(=O)N3CCCC3)cc2)c2nnn(Cc3ccccc3)c2n1`: 4.81 (active); for `CCOC1CS(=O)(=O)CC1OCC` (centres undefined): “inactive”.
The same measure for `O=C(NC(=S)Nc1ccc(S(=O)(=O)N2CCOCC2)cc1)c1ccccc1[N+](=O)[O-]`: “inactive”; for `CC1=NOC(=O)/C1=C\c1ccccc1`: “inactive”.
Take `CCOc1ccccc1NC(=O)Cc1cccs1`: the B-score result is “inactive”.
The same measure for `COC(=O)Cn1cc(/C=C/[N+](=O)[O-])c2ccccc21`: 14.7 (active); for `Cc1ccccc1Nc1nc(-c2cccnc2)cs1`: “inactive”; for `CCC(C)c1ccc(O)c(/C=N/O)c1` (centres undefined): “inactive”.
The same measure for `Nc1ccc(-c2nnc(-c3ccccc3)o2)cc1`: “inactive”; for `C/C(=N\NC(=O)CSc1nc2ccccc2c(=O)n1-c1ccccc1C)c1cccs1`: “inactive”.
Next, `CNc1nc(Nc2ccc(C)c(Cl)c2)nc(N)c1[N+](=O)[O-]`: 12.7 (active); `O=C(/C=C/c1cccc([N+](=O)[O-])c1)N1CCN(Cc2ccccc2)CC1`: “inactive”; `CS(=O)(=O)c1ccc(C(=O)OCC(=O)NNC(=O)COc2ccc(Cl)cc2)cc1`: “inactive”.
On to `Cc1cc(C)nc(SCC(=O)c2ccc(Cl)cc2)n1`, for which the B-score entry was “inactive”.
With `CC(C)CN(C(=O)CN1CCN(S(=O)(=O)c2ccccc2)CC1)c1c(N)n(CC(C)C)c(=O)[nH]c1=O`, the B-score result was “inactive”.
For the molecule `O=[N+]([O-])c1cc(Cl)cc(/C=N/NC(=S)Nc2cc(S(=O)(=O)N3CCOCC3)ccc2Cl)c1O`, the B-score is 6.74 (active).
Consider `O=C(/C=C/c1ccc(Cl)cc1Cl)c1cccnc1`, for which the B-score entry was “inactive”.
In the case of `CCCCN1C(=O)CC(N2CCOCC2)C1=O` (centres undefined), the B-score entry is “inactive”.
Take `Cc1cccc(C)c1-n1c(C)cc(/C=C2\C(=O)NN(c3ccccc3)C2=O)c1C`: the B-score result is “inactive”.
The same measure for `CC(=O)c1nn(-c2cccc(C(F)(F)F)c2)c(=O)[nH]c1=O`: “inactive”; for `O=C(CCN1CCc2ccccc2C(O)(c2ccccc2)C1)c1ccc2c(c1)OCCO2` (centres undefined): 8.45 (active); for `CC(OC(=O)CCc1nc(=O)c2ccccc2n1C)C(=O)NCc1ccc2c(c1)OCO2` (centres undefined): “inactive”.
Next, `O=C(C1CCC(=O)N(C2CC2)C1)N1CCN(c2ccc(Cl)cc2)CC1` (centres undefined): “inactive”.
Next, `COc1ccc(S(=O)(=O)NCCc2cc3ccc(C)c(C)c3[nH]c2=O)cc1`: “inactive”; `Nc1ccccc1/C=N\N=C/c1ccccc1N`: “inactive”.
Consider `C#CCOc1ccc(/C=C2/C(=O)ON=C2C)cc1OCC`, for which the B-score was 6.2 (active).
For `CC(C)(C)OC(=O)CNC(=O)c1[nH]cnc1C(=O)N[C@@H](Cc1ccccc1)C(=O)OCc1ccccc1`, the B-score result was “inactive”.
Next, `CS(=O)(=O)N(CC(O)Cn1c2ccccc2c2ccccc21)c1cccc2ccccc12` (centres undefined): 7.61 (active); `Nc1ccccc1SCc1cc([N+](=O)[O-])cc2c1OCOC2`: “inactive”.
On to `CCc1ccc(N(C(=O)c2csnn2)C(C(=O)NC2CCCCC2)c2ccncc2)cc1` (centres undefined), for which the B-score result is “inactive”.
In the case of `Cc1ccc(C)c(Cn2nnc3c(=O)[nH]c(C(=O)Nc4ccc(F)cc4)nc32)c1`, the B-score was 7.87 (active).
With `CCC(c1nnnn1Cc1ccco1)N(CCc1ccccc1)Cc1cc2cccc(C)c2[nH]c1=O` (centres undefined), the B-score result is “inactive”.
With `COc1ccc(C2C(C#N)=C(/N=C/N3CCOCC3)OC3=C2C(=O)CC(C)(C)C3)cc1OC` (centres undefined), the B-score result was “inactive”.
Next, `COc1cccc(NC(C)=[N+](C)CCNS(=O)(=O)c2ccc(Cl)cc2)c1`: “inactive”; `CN(CC1CCCN(CCc2cccc(C(F)(F)F)c2)C1)C(=O)c1ccc2nc[nH]c2c1` (centres undefined): “inactive”.
`Clc1ccc(Nc2ncnc3c2nnn3Cc2ccccc2)cc1`: the B-score result was “inactive”.
With `Cc1ccnc(NS(=O)(=O)c2ccc(NC(=O)c3oc4ccc(F)cc4c3C)cc2)n1`, the B-score entry is “inactive”.
The same measure for `COC(=O)C1CCN(C(=O)c2cc(=O)[nH]c3ccccc23)CC1`: 5.3 (active); for `CCCCN1C(=O)C(C)=C(C)C1OCCc1ccc(OC)c(OC)c1` (centres undefined): “inactive”; for `CC(C)OCCCNC(=O)CN1C(=O)/C(=C/c2ccccc2F)Oc2ccccc21`: “inactive”.
The same measure for `COc1cccc(N2CC(C(=O)NCc3n[nH]c(=O)c4ccccc34)CC2=O)c1` (centres undefined): “inactive”.
The same measure for `CC(CO)N1CCS(=O)(=O)CC1` (centres undefined): “inactive”; for `COc1cc(Br)cc(/C=N/c2ncn[nH]2)c1O`: 5.03 (active).
As for `NC(=O)NC(=O)CSc1nc2cc([N+](=O)[O-])ccc2n1-c1cccc(C(F)(F)F)c1`, the B-score entry was “inactive”.

The values are drawn from PubChem BioAssay AID463165 (Johns Hopkins Ion Channel Center, 2010).
